Results on three molecules are retold here after ChEMBL document CHEMBL1157539, “Thousands of chemical starting points for antimalarial lead identification” (Nature, 2010).

The subject of this experiment is HepG2. Kind of experiment: GSK_TCMDC: Percent inhibition of human HepG2 cell line. Test compounds present at 10uM. It counts as functional.
The Inhibition is the share of the control response that was lost under treatment. High values mean strong suppression, low ones little suppression. With `CCOC(=O)c1ccc(COc2ccc(C)nc2)cc1`, the Inhibition is given as 14%.
Under `COc1ccc(Nc2nccc(NCC(O)c3cccc(C(F)(F)F)c3)n2)cc1` (stereo not drawn) stands 22%.
Under `O=C(Nc1ccc(S(=O)(=O)N2CCCCC2)cc1)c1cc(-c2cc(Cl)ccc2O)n[nH]1` stands 36%.
